From PubChem BioAssay
AMA1-RON2 inh – qHTS for Inhibitors of AMA1-RON; Towards Development of Antimalarial Drug Lead: Primary Screen; Potency, µM (doses to about 58.2 µM), hits mostly inhibitors; Plasmodium falciparum AMA1 (3D7) - RON2 peptide interaction; AlphaScreen AMA1-biotinylated RON2 peptide binding; AID 720542, 2013; actives 0.2% (n = 360,000); further: nearly all actives have a fitted effect of over 45% in size
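AMA1 (3D7) with his tag at 25 nM final met compounds first, then biotinylated RON2 peptide at 25 nM; detection used donor plus acceptor beads, 10 µg/mL apiece, read by AlphaScreen after 30 min at room temperature.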
Pf growth 96h – Primary qHTS for delayed death inhibitors of the malarial parasite plastid, 96 hour incubation; P. falciparum luciferase reporter growth, 96 h; Potency, µM (doses to about 28.7 µM), hits mostly inhibitors; actives 6.9% (n = 320,000); AID 504834, 2011
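P. falciparum expressing integrated firefly luciferase grown in erythrocytes (2% hematocrit, 0.05% parasitemia final) with compounds for 96 hours at 37 C, 5% CO2. Growth inhibition read as loss of luminescence after adding luciferase detection reagent.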
Pf growth 48h – Primary qHTS for delayed death inhibitors of the malarial parasite plastid, 48 hour incubation; actives 5.9% (n = 310,000); AID 504832, 2011; Potency, µM (doses to about 28.7 µM), hits mostly inhibitors; P. falciparum luciferase growth in erythrocytes, 48 h
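Read-out is firefly luciferase luminescence from an integrated reporter in P. falciparum, so falling signal marks reduced parasite growth. Infected erythrocytes were at 2% hematocrit and 0.1% parasitemia (final) in Albumax-supplemented RPMI 1640.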
Sm TGR block – qHTS Assay for the Inhibitors of Schistosoma Mansoni Peroxiredoxins; Schistosoma mansoni thioredoxin glutathione reductase (TGR), Q962Y6; purified TGR, DTNB reduction, TNB absorbance 405 nm; Potency, µM (highest dose often 114 µM), actives largely listed as inhibitors; actives 3% (n = 360,000); AID 485364, 2010; further: nearly all actives have a fitted effect of over 60% in size
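TGR 20 nM + NADPH 100 uM (dispensed conc.), cpd preinc 15 min RT; start with NADPH (500 uM addition) then DTNB (15 mM addition). Kinetic TNB absorbance, 405 nm filter. Four-parameter Hill fit across titration.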
NS1 function inh – qHTS Assay for Inhibitors of Influenza NS1 Protein Function | Potency, µM (top dose mostly 46.1 µM) | actives 0.4% (n = 270,000); calls by dose curve; further: actives are rising curves; nearly all actives have a fitted effect of over 50% in size
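Compounds were scored for reversing the slow growth caused by influenza A NS1 in S. cerevisiae, measured by optical density at 600 nm. Assay medium contained 2% galactose at pH 6.0; NS1-free yeast of the same strain were the positive control.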
Of the large screens only hits and unclear results are named; the others gave an inactive call. Only some compounds are listed: those with a hit (about 11% of all), similar ones and a draw of the others. Unless noted, the call rests on the fitted dose curve; in most records, active means well fitted curve in the direction sought with a large enough effect; inconclusive means small, poorly fitted or top-dose-only effect, or another doubt; inactive means no such curve, though single readings can be large; an effect the other way counts as inactive or inconclusive.

CCOC(=O)c1c(C)c(C(=O)NCCc2ccc(OC)cc2)c(C)n1CC	Sm TGR block 22µM (no result: AMA1-RON2 inh, Pf growth 96h, Pf growth 48h, NS1 function inh)
CCOc1ccccc1CNS(=O)(=O)c1ccc2c(c1)CCCN2C(C)=O	none (no result: AMA1-RON2 inh, Pf growth 96h, Pf growth 48h, NS1 function inh)
O=C1CN(C(=O)CSc2nnnn2-c2ccc(Cl)cc2)c2ccccc2N1	Pf growth 48h 4.65µM
CCSc1ncc(Cl)c(C(=O)Nc2ccc(S(=O)(=O)Nc3nccc(C)n3)cc2)n1	none (no result: AMA1-RON2 inh, Pf growth 96h, Pf growth 48h, NS1 function inh)
CCOc1ccc(-n2c(Cc3cc(=O)[nH]c(=O)[nH]3)nnc2SC(C)C(=O)OC)cc1 (stereo not given)	Pf growth 96h 9.28µM (no result: AMA1-RON2 inh, Pf growth 48h)
CC(=O)c1ccc(OC(C)C(=O)OCC(=O)NCCc2ccccc2)cc1 (stereo not given)	Pf growth 96h inconclusive, Pf growth 48h inconclusive (no result: NS1 function inh)
CCN(CC)C(=O)CSc1nnc2nnc3cc(C)ccc3n12	Pf growth 48h inconclusive
CCOC(=O)c1nc2sc3c(c2c(=O)n1C(C)C(=O)OCC)CCCC3 (stereo not given)	Pf growth 96h inconclusive
Cc1cnc(CN2CCc3c([nH]c4ccccc34)C2CC(C)C)[nH]1 (stereo not given)	Pf growth 48h 13µM
CCCCOc1ccc(C2(C)NC(=O)N(C)C2=O)cc1 (stereo not given)	Pf growth 96h inconclusive
O=C(O)C(c1ccccc1)N1C(=O)c2cccc3cccc(c23)C1=O (stereo not given)	Pf growth 96h 1.5µM
c1coc(CNc2c3c(nc4ncnn24)CCCC3)c1	none
COc1ccc(NC(=O)C(CCCCNC(=O)OC(C)(C)C)NC(=O)OCc2ccccc2)cc1 (stereo not given)	Pf growth 96h 0.59µM, Pf growth 48h inconclusive
Cc1ccc(S(=O)(=O)CC(CN2CCCCC2)N2CCCCC2)cc1 (stereo not given)	Pf growth 96h inconclusive, Pf growth 48h 8.3µM (no result: Sm TGR block)
CCCCCCCCCCCCCCCCn1cc[n+](CC(C)=O)c1	none (no result: NS1 function inh)
CC(=O)Nc1sc(N/N=C/c2ccccc2)nc1-c1ccc(C)cc1	Pf growth 96h inconclusive, Pf growth 48h 7.4µM
Cc1cc2c3c(c1C)C1(C(=O)N3C(C)(C)CC2C)C(C#N)=C(N)OC2=C1C(=O)CC(C)(C)C2 (stereo not given)	Pf growth 96h 9.3µM, Pf growth 48h 13µM
CCCc1cc(NC(=O)COC(=O)c2ccc(O)cc2O)n(-c2ccccc2)n1	none (no result: Pf growth 96h, Pf growth 48h, Sm TGR block, NS1 function inh)
Cc1ccccc1C(=O)Nc1ccnn1C1CCN(Cc2ccc(CO)o2)CC1	none
COC(=O)C1=C(C)NC(C)=C(C(=O)OCC2CCCO2)C1c1ccc(Cl)c([N+](=O)[O-])c1 (stereo not given)	Pf growth 96h inconclusive, Pf growth 48h inconclusive (no result: AMA1-RON2 inh)
COc1ccc(NC(=S)N2CCC(C(=O)c3ccc(C)cc3)CC2)c(OC)c1	none
COc1ccccc1CNC(=O)c1ccccc1C(=O)NC(C)(C)C(=O)NCc1ccccc1OC	Pf growth 96h 13µM
Cc1ccc(C(=O)Nc2nnc(S(=O)(=O)N(C)Cc3ccco3)s2)cc1	none (no result: AMA1-RON2 inh, Pf growth 96h, Pf growth 48h, NS1 function inh)
CCOP(=O)(OCC)C(NC(=O)NS(=O)(=O)c1ccc(C)cc1)c1ccccc1 (stereo not given)	none
C/C=C/C(=O)N1CC2(CC(c3cccc(NC(=O)/C(C)=C/C)c3)=NO2)C[C@H]1C(N)=O (stereo not given in full)	none
O=C(O)Cc1sc(-c2ccccc2)nc1-c1ccccc1	none
Cc1cc(C)nc(NC(=O)c2ccc(Br)cc2)n1	none (no result: Pf growth 48h)
CCC(C)Nc1nc(N)c([N+](=O)[O-])c(Nc2ccccc2OC)n1 (stereo not given)	Pf growth 96h 10.4µM, Pf growth 48h 11.7µM
CCN(CC)CCN1c2ccccc2Sc2ccccc21	Pf growth 48h inconclusive
O=S(=O)(c1cccs1)N1CN(C2CCCCC2)c2nc3ccccc3nc21	Pf growth 96h 5.2µM, Pf growth 48h 12µM
COc1ccc(Nc2nc(Cl)nc(N3CCN(c4ccc(OC)cc4)CC3)n2)cc1	Pf growth 96h 11.7µM, Pf growth 48h inconclusive (no result: AMA1-RON2 inh)
CC(=O)c1cccc(N(C(=O)CS(=O)CC(=O)Nc2ccc(F)cc2)C(C(=O)NC2CCCCC2)c2ccc(C)o2)c1 (stereo not given)	Pf growth 96h 4.15µM, Pf growth 48h inconclusive
CCC(C)NC(=O)c1cn(CC)c2ccc(S(=O)(=O)N3CCCCC3)cc2c1=O (stereo not given)	Pf growth 48h inconclusive
CC(Cl)C(=O)N1c2ccccc2CCc2ccccc21 (stereo not given)	Pf growth 96h inconclusive, Pf growth 48h inconclusive
CN(C)CC(O)CN1C(=O)NC(C)(C)C1=O (stereo not given)	Pf growth 96h 2.08µM
COc1ccc(N2C(=O)CC(N3CCN(c4nc5ccccc5s4)CC3)C2=O)cc1 (stereo not given)	Pf growth 96h 4.65µM, Sm TGR block 20µM
Cc1ccc(S(=O)(=O)NCCC(c2ccccc2)c2ccco2)cc1 (stereo not given)	none
COC(=O)c1cc(Cl)c(NC(=O)c2cc(OC)c(OC)c(OC)c2)cc1OC	none
COc1ccc(Cn2c(O)c(C=Nc3ccccc3)c3ccccc3c2=O)cc1	Pf growth 96h inconclusive, Pf growth 48h inconclusive
CCOc1ccc(-c2cc(C(=O)N3CCN(C)CC3)c3ccccc3n2)cc1	none (no result: Pf growth 96h)
O=C(Nc1cc(Cl)cc(Cl)c1)C1CCC(=O)N1Cc1ccccc1Cl (stereo not given)	Pf growth 96h inconclusive, Pf growth 48h 9.3µM
O=C(c1noc2c1CSc1ccccc1-2)N1CCN(c2ccc(Cl)cc2)CC1	Pf growth 96h inconclusive
CCOc1ccc(/C=N/NC(=S)NC2CC3C=CC2C3)cc1 (stereo not given)	Pf growth 96h 8.3µM, Pf growth 48h inconclusive
Cc1ccc2c(c1)c1c(c(=O)n(Cc3ccccc3)c(=O)n1CC(=O)Nc1ccccc1F)n2C	none (no result: AMA1-RON2 inh, Pf growth 96h, Pf growth 48h, NS1 function inh)
O=C(COc1ccc(F)cc1)Nc1ccc2nc(SCC(=O)N3CCc4ccccc43)sc2c1	none (no result: AMA1-RON2 inh, Pf growth 96h, Pf growth 48h, NS1 function inh)
C=CCN1C(=O)/C(=c2\sc3nc(=O)c(Cc4ccccc4)nn3c2=O)c2ccccc21	Sm TGR block 1.41µM
CC(C)(C)C1CCC(OC(=O)C[N+]2(C)CCCCC2)CC1 (stereo not given)	Pf growth 48h 12µM (no result: NS1 function inh)
CC1(C)CC(CCN(Cc2ccccc2)C(=O)c2ccco2)(c2ccccc2)CCO1 (stereo not given)	Pf growth 96h 1.9µM, Pf growth 48h inconclusive
COc1ccc(CCNC(=O)CC2Nc3cc(C)c(C)cc3NC2=O)cc1OC (stereo not given)	Pf growth 48h 13µM, NS1 function inh inconclusive (no result: Pf growth 96h)
CCOC(=O)C1CCCN(C(=O)c2ccc(OC)c(OC)c2)CC1 (stereo not given)	none (no result: Pf growth 96h, Pf growth 48h, Sm TGR block, NS1 function inh)
Cc1cc(C)n(CCOc2ccc(Br)cc2)n1	Pf growth 96h inconclusive
